# In PubChem BioAssay (NCI):
# This is part of a sample that, as a whole, favours compounds with a hit. Of some 83,000 tested, about 20% had one in any assay.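 Plates (96-well) were seeded with cells, treated with compound at one concentration, and incubated for 48 hours before percent growth was determined.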 Unmarked numbers belong to inactive results. Active and inactive are the calls of the source. How the source made its calls: active means growth percent below 10; inactive means the rest.
# Tested on: K-562 leukemia
# Test: NCI-60 one-dose screen, 48 h (100 = growth as untreated, 0 = no growth, -100 = all killed)
# Conditions: 10 µM unless noted
row,Compound,growth
1,O=C(CSc1nccc(=O)[nH]1)Nc1ccc(-c2nc3ccccc3[nH]2)cc1,105%
2,N[C@@H](Cc1cn(-c2ccnc3ccccc23)nn1)C(=O)O,107%
3,CCOC(=O)c1c(Nc2ccccc2)nn2c(N)c(C#N)c(-c3ccc(F)cc3)nc12,52.3%
4,O=C(N/N=C/c1ccc([N+](=O)[O-])o1)c1[nH]c2ccc(Br)cc2c1-c1ccccc1,3.51% (active)
5,CN(C)CCCNc1c2ccc(Cl)cc2nc2c1oc1ccc(Cl)cc12,-6.56% (active)
6,Cc1c(NC(=O)CSc2nc3sc4c(c3c(=O)n2-c2ccc(Cl)cc2)CCCC4)c(=O)n(-c2ccccc2)n1C,90.2%
7,CC(C)(C)Nc1nc2c(OCCc3ccccc3)cccn2c1-c1ccc(Cl)cc1,5.28% (active)
8,CN(C)CCCNc1c2ccc(Cl)cc2nc2c1oc1ccccc12,3.28% (active)
9,COc1ccccc1C(=O)CSc1nc(Nc2ccc(S(N)(=O)=O)cc2)c2ccccc2n1,85.7%
10,COc1ccccc1/C=C/C=N/NC1=NC2C(S1)N(C)C(=O)N2C (centres undefined),9.44% (active)
11,COc1cccc(N2CCN(c3ncnc4c3[nH]c3ccc(F)cc34)C[C@@H]2C)c1,-36% (active)
12,O=C(CSc1nnc(-c2ccc3nc(-c4ccc(Cl)cc4)[nH]c3c2)o1)Nc1ccc(C(=O)/C=C/c2ccc(Cl)cc2)cc1,81.4%
13,Cc1nc2cnc(N)c(C#Cc3cncc(C(=O)Nc4ccc(Cl)c(C(F)(F)F)c4)c3)c2nc1C,-15% (active)
14,Cc1ccc(C(=O)Nc2cccc(C(F)(F)F)c2)cc1Nc1nc(-c2cnccn2)nc2c1cnn2C,3.86% (active)
